This is an account of results in PubChem BioAssay AID1851 (National Center for Advancing Translational Sciences (NCATS), 2009).

Values joined by “and” are separate entries in the source; they are usually repeats but may differ in a detail not shown here. Equal entries are not always repeated. Hit rate of the full screen: of about 16,000 compounds, about 5,700 (36%) were called active. Another 24% or so got no clear call; they are omitted. Some of the results follow. A number with no mark means an inactive call. Calls come from the whole dose curve; as a rule, active = well fitted curve in the direction sought with a large enough effect; inconclusive = small, poorly fitted or top-dose-only effect, or effect the other way; inactive = no such curve, though single readings can be large or run the other way.

Broadly, the AC50 is the concentration giving half of the maximal activity seen.
% is set by controls: 0 for no effect and ±100 for the full control effect.

The assay deals with Cytochrome P450 1A2 (Homo sapiens) (UniProt P05177). As to the kind of experiment: Cytochrome panel assay with activity outcomes. The following applies: recombinant CYP, pro-luciferin dealkylation, luminescence, p450-cyp1a2; series mostly up to 57.1 µM; activity, negative = inhibition: at the top concentration.
Sequence of Cytochrome P450 1A2 (Homo sapiens) (P05177 whole entry, looked up): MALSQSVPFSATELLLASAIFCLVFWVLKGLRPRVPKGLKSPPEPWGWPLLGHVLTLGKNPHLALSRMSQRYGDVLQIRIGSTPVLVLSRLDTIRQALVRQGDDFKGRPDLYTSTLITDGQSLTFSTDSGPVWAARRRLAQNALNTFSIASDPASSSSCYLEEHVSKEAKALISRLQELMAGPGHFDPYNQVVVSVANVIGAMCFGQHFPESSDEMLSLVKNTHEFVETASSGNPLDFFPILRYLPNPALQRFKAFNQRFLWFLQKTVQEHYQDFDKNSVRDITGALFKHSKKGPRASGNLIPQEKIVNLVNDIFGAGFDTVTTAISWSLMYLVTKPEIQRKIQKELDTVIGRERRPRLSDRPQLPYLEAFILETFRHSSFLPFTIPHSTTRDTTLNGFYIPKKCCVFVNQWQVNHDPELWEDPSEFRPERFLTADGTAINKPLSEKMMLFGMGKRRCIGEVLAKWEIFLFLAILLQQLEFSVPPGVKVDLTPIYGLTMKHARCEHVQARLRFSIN
In the case of `CC(=O)O[C@H]1CC[C@@]2(C)C(=CC[C@@H]3[C@@H]4CC[C@H](c5cc(C(F)(F)F)n(C(C)=O)n5)[C@]4(C)CC[C@@H]32)C1`, the activity, negative = inhibition was -13.7% [at 11.4 µM].

On to `COc1ccccc1CCn1c(=O)c(-c2ccccc2)nc2cncnc21`, for which the AC50 was 1 µM (active).

In the case of `CC[C@](N)(C(=O)O)C(C)C`, the activity, negative = inhibition is -14.6% [at 11.4 µM].

In the case of `O=C(c1ccncc1)N1CCC2(CC1)CN(c1ccccc1)C2`, the “activity, negative = inhibition” value is -19.4%.

Consider `CC(C)(C)N1C(=O)[C@H]2[C@H]3[C@H](O)[C@H](O)C/C(=N/OC[C@@H](O)COCc4ccco4)[C@@H]3CC[C@@H]2C1=O`, for which the activity, negative = inhibition is 4.56% [at 11.4 µM].

On to `CCOc1ccc(NC(=O)N2CCC(c3ccc(C)cc3)C2)cc1` (configuration not stated), for which the “activity, negative = inhibition” value is -21.5%.

For the compound `O=c1[nH][nH]c(C(F)(F)F)c1C=Nc1ccccc1Cl`, the AC50 was 14.1 µM (active).

On to `CS(=O)(=O)N1CCC[C@@]2(CCN(C(=O)Nc3cccc(C#N)c3)C2)C1`, for which the “activity, negative = inhibition” value was -14.8%.

`Cc1ccccc1-c1ccc2ncnc(N3CCN(C)CC3)c2c1`: the AC50 is 3.16 µM (active).

As to `O=C(O)CCC(=O)N1CCc2cc(S(=O)(=O)N3CCCCC3)ccc21`, the “activity, negative = inhibition” value is -10.2%.

In the case of `Cc1ccccc1C(=O)Nc1cccc(NC(=S)NC(=O)c2cccs2)c1`, the AC50 is 3.16 µM (active).

As for `CC(C)OC(=O)CC12CN(C)CC(CC(=O)OC(C)C)(CN(C)C1)C2=O`, the “activity, negative = inhibition” value was -15.3%.

As to `Cc1cc2c(c(=O)o1)[C@H](O)[C@H]1O[C@@H]1C2=O`, the activity, negative = inhibition is 2.69% [at 11.4 µM].

Take `CCCN1CC=C2C(C#N)=C(N)C(C#N)(C#N)C(c3cc(OC)ccc3OC)C2C1` (configuration not stated): the AC50 was 31.6 µM (active).

As to `CCOC(=O)C(C)(C)[C@H](O)C(C)C`, the activity, negative = inhibition was -1.66% [at 11.4 µM].

In the case of `c1ccc(CSc2ncnc3c2sc2nc(N4CCOCC4)c4c(c23)CCCC4)cc1`, the “activity, negative = inhibition” value is -8.51%.

For `c1ccc(C(CCN2CC3CCC(CC3)C2)c2ccccc2)cc1`, the activity, negative = inhibition was 9.33% [at 11.4 µM].

In the case of `CCOc1nc(N2CCCCC2)nc(-n2cc(-c3ccccc3)nn2)n1`, the concentration at half-maximal activity (AC50) is 2.51 µM (active).

Take `O=C(CCc1ccc(S(=O)(=O)NC2CCCCC2)cc1)N(Cc1ccccc1)Cc1ccccc1`: the AC50 was 1.58 µM (active).

For the compound `CC(C)=NOCc1cccc(-c2cc(-c3ccccc3)no2)c1`, the activity, negative = inhibition is 1.37% [at 11.4 µM].

As for `C/C(CC(=O)Nc1cc(C)ccn1)=N\NC(=O)COc1cccc(C)c1`, the half-maximal activity concentration (AC50) is 14.1 µM (active).

For `COc1cc(C)cc(OC)c1/C=C\C(=O)O`, the “activity, negative = inhibition” value was -6.92% [at 11.4 µM].

Consider `COc1ccc(-n2ccnc2SCC(=O)Nc2ccccc2)cc1`, for which the concentration at half-maximal activity (AC50) is 12.6 µM (active).

Take `CCOC(=O)c1sc(NC(=O)CSc2n[nH]c(-c3ccc(Cl)cc3Cl)n2)c(C#N)c1C`: the AC50 was 14.1 µM (active).

Regarding `CCNc1ncc2nc(-c3cccs3)c(=O)n(C)c2n1`, the AC50 is 1.58 µM (active).

In the case of `Cn1c(=O)[nH]c2ncn(C)c2c1=O`, the “activity, negative = inhibition” value was -4.02%.

As to `COc1ccc(OC)c2[nH]c(=O)c(CCNC(=O)c3ccc(S(=O)(=O)N(C)C)cc3)cc12`, the “activity, negative = inhibition” value is -13.1%.

Take `Oc1ccccc1-c1cc(-c2ccccc2)no1`: the AC50 is 1.26 µM (active).

In the case of `Cn1cnc2c(NCc3ccccc3)nc(NCCO)nc21`, the AC50 was 5.01 µM (active).

Regarding `CO[C@@H]1COC(=O)[C@H](Cc2ccccc2)NC(=O)C/C=C\[C@@H](C)[C@H](OC)COC(=O)[C@@H](C)NC(=O)C/C=C\[C@H]1C`, the activity, negative = inhibition is -3.56% [at 11.4 µM] and 1.16% [at 11.4 µM].

For the compound `NC(=O)C[C@H](N)C(N)=O`, the activity, negative = inhibition is -6.74% [at 11.4 µM].

`O=[N+]([O-])c1cc2c(cc1C=Nc1ccccc1)OCO2`: the half-maximal activity concentration (AC50) is 2.82 µM (active).

`CCN1C(=O)[C@@H]2[C@H]3C(=CC[C@@H]2C1=O)C1(OCCCO1)[C@H]1O[C@@H]1[C@H]3O`: the “activity, negative = inhibition” value is -2.44% [at 11.4 µM].

On to `O=C(CCC1CCCCC1)Nc1c2c(nn1-c1ccc(F)cc1)CS(=O)(=O)C2`, for which the “activity, negative = inhibition” value is -26.5%.

On to `Cc1cc(C)n(-c2nc(Nc3ccccc3C)nc(-n3nc(C)cc3C)n2)n1`, for which the “activity, negative = inhibition” value was -29.6%.

With `FC(F)(F)c1ccccc1-c1nccc(N2CCNCC2)n1`, the AC50 is 10 µM (active).

As for `N#CC1(Nc2ccc(-c3ccc(NC4(C#N)CCCC4)cc3)cc2)CCCC1`, the AC50 is 3.16 µM (active).

As for `Cc1cc(NC(=O)CSc2nc3ccccc3c(=O)n2CCCC(=O)NCc2ccco2)n[nH]1`, the “activity, negative = inhibition” value was -16%.

In the case of `CCN1CCN(CCC(=O)Nc2cccc(OC)c2)CC1`, the “activity, negative = inhibition” value was 3.85%.

Consider `O=C(CCCCn1c(=O)c2ccccc2n(CC(=O)NC2CCCC2)c1=O)NC1CCCC1`, for which the “activity, negative = inhibition” value is -2.45%.

Take `COc1ccccc1N1CCN(CCN2C(=O)CC3(CCCC3)CC2=O)CC1`: the “activity, negative = inhibition” value is -12.8%.

With `O=C(c1ccccc1)[C@@H]1O[C@H]1c1ccc(-c2ccccc2)cc1`, the AC50 is 6.31 µM (active).

`Cc1ccc(C)c(NC(=O)Cn2nnc(C(=O)NCc3cccs3)c2N)c1`: the “activity, negative = inhibition” value was 1.98%.

Consider `O=c1c(-c2ccc(F)cc2)nc2cnc(N3CCNCC3)nc2n1Cc1cccs1`, for which the AC50 was 10 µM (active).

For the compound `CCCC1CCC(c2ccc(C(N)=O)cc2)CC1` (configuration not stated), the “activity, negative = inhibition” value was 8.51%.

As for `COc1ccccc1CNc1ncnc2ccc(-c3ccccc3C#N)cc12`, the AC50 is 1.26 µM (active).

Turning to `COc1ccc2c(C)cc(N3CCOCC3)nc2c1`, the AC50 was 2.51 µM (active).

Consider `N#Cc1ccccc1-c1cncnc1NCc1cccnc1`, for which the AC50 is 0.0631 µM (active).

`CN(C)c1ncc2ncc(=O)n(C)c2n1`: the AC50 is 6.31 µM (active).

Take `CCc1cc2c(Sc3nc4ccccc4s3)ncnc2s1`: the AC50 is 1.58 µM (active).

Turning to `N[C@@H](Cc1ccnnc1)C(=O)O`, the activity, negative = inhibition is -10.6% [at 2.29 µM].

For the compound `CCOC(=O)c1cc(-c2ccccc2)sc1NC(=O)c1ccc(OC)cc1`, the AC50 is 8.91 µM (active).

For the compound `COC(=O)c1c(NC(C)=O)sc(Cc2ccccc2)c1C`, the AC50 was 1.58 µM (active).

Regarding `COc1ccc(NC(=O)c2ccc(COc3ccccc3)o2)cc1`, the AC50 is 2.51 µM (active).

Turning to `O=C(Nc1cccc(F)c1)N1CC2(CCN(S(=O)(=O)c3ccccc3)CC2)C1`, the “activity, negative = inhibition” value was -28.7%.

On to `COc1ccc(O[C@H]2C=C[C@@H](c3ccccc3)O[C@H]2COC(=O)CC/C(C)=N/OCC[C@@H]2C=C[C@H](OC(C)=O)[C@H](COC(C)=O)O2)cc1`, for which the activity, negative = inhibition is -2.16% [at 11.4 µM].

For `O=c1c(-c2cc(F)cc(F)c2)nc2cncnc2n1-c1ccccc1`, the AC50 was 12.6 µM (active).
